IDH1 R132H inh = IDH1 R132H (human) inhibition; O75874; IDH1 R132H reductase, diaphorase/resazurin fluorescence, 60 min; inhibition, % at 10 µM; 0.18% of 70,000 active; AID 624101; in the data active = inhibition above about 34%;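 also: 0% = DMSO and 100% = no enzyme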
Target sequence (O75874 whole entry R132H): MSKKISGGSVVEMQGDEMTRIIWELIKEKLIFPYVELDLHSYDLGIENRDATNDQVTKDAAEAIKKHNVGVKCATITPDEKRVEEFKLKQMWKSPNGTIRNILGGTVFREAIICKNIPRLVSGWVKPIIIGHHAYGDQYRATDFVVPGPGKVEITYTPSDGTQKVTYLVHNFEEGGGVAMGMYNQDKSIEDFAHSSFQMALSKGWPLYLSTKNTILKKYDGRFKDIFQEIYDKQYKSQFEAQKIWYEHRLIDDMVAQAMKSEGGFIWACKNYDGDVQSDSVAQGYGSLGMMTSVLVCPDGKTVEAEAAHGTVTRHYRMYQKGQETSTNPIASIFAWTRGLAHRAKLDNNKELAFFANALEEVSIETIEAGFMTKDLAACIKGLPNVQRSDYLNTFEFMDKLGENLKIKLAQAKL
* hit, by the source's call. This excerpt belongs to a sample that is enriched for hits.

COc1ccc2c(c[n+](C)c3c4cc5c(cc4ccc23)OCO5)c1OC was read as IDH1 R132H inh 100.6*.
Screening COc1ccc2c(c1OC)CN1CCc3cc4c(cc3C1C2)OCO4 (stereo not drawn) returned IDH1 R132H inh -2.7.
CC[C@H]1CN2CCc3cc(OC)c(OC)cc3[C@@H]2C[C@@H]1C[C@H]1NCCc2cc(O)c(OC)cc21 was read as IDH1 R132H inh 1.5.
